Experiment [1] can be described thus: anti-His antibody binders, primary screen, artefact control for SMM control protein annotation, biochemical, small-molecule microarray, 635 nm fluorescence (AID 1128).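 Note: score merges feature fluorescence with signal-to-noise for each printed compound spot.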 To be noted: anti-His Alexa647 antibody binding, higher = more signal.
The test system of experiment [2] is Human papillomavirus type 1a E7 protein (residues 1-88). In words: HPV1a E7 small-molecule binders, primary screen, biochemical, small-molecule microarray, residues 1-88, 635 nm (AID 1129). To be noted: small-molecule microarray binding, fluorescence 635 nm; higher = more signal.
The target in experiment [3] is Focal adhesion kinase 1 (Homo sapiens) (UniProt Q05397). Nature of the experiment: small-molecule microarray binders of FAK, primary screen, biochemical, 635/667 nm fluorescence, BSA, DTT (AID 1130).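 Note: composite of spot emission at 667 nm and signal to noise over triplicate slides.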 The settings on record: PTK2 binding, 635 nm fluorescence, higher = more signal.
Focal adhesion kinase 1 (Homo sapiens), sequence (Q05397 whole entry, looked up): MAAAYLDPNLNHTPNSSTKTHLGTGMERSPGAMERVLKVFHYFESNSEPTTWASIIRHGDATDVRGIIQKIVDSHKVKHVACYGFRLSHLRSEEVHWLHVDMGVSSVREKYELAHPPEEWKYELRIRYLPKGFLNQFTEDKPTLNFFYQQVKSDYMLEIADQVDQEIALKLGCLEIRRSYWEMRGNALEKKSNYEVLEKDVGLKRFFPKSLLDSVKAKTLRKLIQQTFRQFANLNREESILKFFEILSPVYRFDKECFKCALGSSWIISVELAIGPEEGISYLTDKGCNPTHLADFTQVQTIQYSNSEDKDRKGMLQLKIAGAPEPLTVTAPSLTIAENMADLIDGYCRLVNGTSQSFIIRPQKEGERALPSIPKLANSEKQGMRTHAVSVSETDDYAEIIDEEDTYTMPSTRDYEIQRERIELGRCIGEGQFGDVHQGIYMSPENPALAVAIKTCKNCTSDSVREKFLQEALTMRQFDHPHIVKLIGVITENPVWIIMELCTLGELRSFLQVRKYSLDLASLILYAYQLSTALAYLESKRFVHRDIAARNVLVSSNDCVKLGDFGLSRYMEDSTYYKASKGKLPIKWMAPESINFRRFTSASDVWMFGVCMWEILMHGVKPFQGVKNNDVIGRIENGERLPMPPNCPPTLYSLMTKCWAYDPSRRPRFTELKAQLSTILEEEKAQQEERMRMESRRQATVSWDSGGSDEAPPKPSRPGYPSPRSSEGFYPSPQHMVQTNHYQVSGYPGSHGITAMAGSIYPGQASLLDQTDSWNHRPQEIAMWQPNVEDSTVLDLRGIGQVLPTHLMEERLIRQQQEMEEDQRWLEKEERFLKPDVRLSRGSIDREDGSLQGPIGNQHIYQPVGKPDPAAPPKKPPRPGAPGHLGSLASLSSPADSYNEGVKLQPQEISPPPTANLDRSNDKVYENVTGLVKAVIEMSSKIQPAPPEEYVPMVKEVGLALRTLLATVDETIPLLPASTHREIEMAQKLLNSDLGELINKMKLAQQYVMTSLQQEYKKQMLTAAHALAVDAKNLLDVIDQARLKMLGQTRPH
The subject of experiment [4] is Fibrinogen (Alexa647-labelled). In words: fibrinogen binders on compound microarrays, profiling panel, artefact control for SMM control-protein annotation, biochemical, small-molecule microarray, 635/667 nm fluorescence (AID 1131).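 Note: z-score merges 667 nm fluorescence with per-spot signal-to-noise over triplicate slides.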 The settings on record: fibrinogen-A647 binding fluorescence, higher = more signal.
Experiment [5] has as its target Follistatin (Homo sapiens) (UniProt P19883). Nature of the experiment: follistatin binders on small-molecule microarrays, primary screen, biochemical, small-molecule microarray, 635/667 nm fluorescence (AID 1132). The settings on record: FST binding, 635 nm fluorescence, higher = more signal.
Experiment [6] concerns the target Fibroblast growth factor 2 (Homo sapiens) (UniProt P09038). Nature of the experiment: FGF2 binders on small-molecule microarrays, primary screen, biochemical, small-molecule microarray, 635/667 nm fluorescence (AID 1133). The settings on record: small-molecule microarray binding, FGF2, fluorescence 635/667; higher = more signal.
Experiment [7] in a line: mitochondrial membrane potential change in A549 cells, profiling panel, cell-based, JC-1 fluorescence, basal, 24 h, 100 nL (AID 1138).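 Note: A549 lung adenocarcinoma cells under basal conditions with no added stimulus; test concentration not given here.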 To be noted: higher = more signal.
Another experiment relates to Lefty1. In words: Lefty1 binders on small-molecule microarrays, primary screen, biochemical, small-molecule microarray, 635/667 nm fluorescence (AID 1139). The settings on record: small-molecule microarray binding, fluorescence 635/667; higher = more signal.
The subject of experiment [8] is wheat germ agglutinin (Triticum aestivum), Alexa647-labelled. In words: wheat germ agglutinin binders on compound microarrays, profiling panel, artefact control for SMM control-protein annotation, biochemical, small-molecule microarray, 635/667 nm fluorescence (AID 1140).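 Note: score merges 667 nm feature emission with signal to noise over triplicate slides.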 To be noted: WGA-A647 binding, 635 nm fluorescence, higher = more signal.
Experiment [9] deals with Luciferin 4-monooxygenase (Photinus pyralis) (UniProt P08659). Nature of the experiment: firefly luciferase enzyme inhibitors, primary screen, biochemical, luminescence, purified enzyme, 2006 set (AID 1141).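 Note: cell-free assay with purified firefly luciferase at 100 ng per well in PBS; test concentration not given here.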 The settings on record: SteadyGlo luminescence, 30 min, higher = more signal, called active from +8 up or from −8 down.
Luciferin 4-monooxygenase (Photinus pyralis), sequence (P08659 whole entry, looked up): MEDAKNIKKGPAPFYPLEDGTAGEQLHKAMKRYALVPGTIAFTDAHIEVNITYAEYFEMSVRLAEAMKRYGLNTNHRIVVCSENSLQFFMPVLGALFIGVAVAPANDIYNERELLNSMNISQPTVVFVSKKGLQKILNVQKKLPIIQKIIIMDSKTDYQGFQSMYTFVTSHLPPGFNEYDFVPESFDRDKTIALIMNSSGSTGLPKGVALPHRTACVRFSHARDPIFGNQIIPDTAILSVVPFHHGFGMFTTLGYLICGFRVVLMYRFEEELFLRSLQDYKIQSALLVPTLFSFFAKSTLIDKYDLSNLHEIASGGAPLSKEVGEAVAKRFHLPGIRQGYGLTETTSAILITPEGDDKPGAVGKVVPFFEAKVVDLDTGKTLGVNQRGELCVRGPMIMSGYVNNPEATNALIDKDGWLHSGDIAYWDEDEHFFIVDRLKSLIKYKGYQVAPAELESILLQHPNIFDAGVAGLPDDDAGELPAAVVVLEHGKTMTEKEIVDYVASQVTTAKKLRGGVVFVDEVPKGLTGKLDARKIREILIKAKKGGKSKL
Experiment [10] deals with Wnt5a (protein binding on small-molecule microarray). Nature of the experiment: Wnt5a binders on small-molecule microarray, primary screen, biophysical, 635/667 nm fluorescence (AID 1142).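 Note: fluorescence read at 667 nm with signal to noise per printed feature.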 The settings on record: 635 nm fluorescence, higher = more signal.
Experiment [11] in a line: cell viability in Huh7 cells, primary screen, cytotoxicity control for HCV replication inhibitor project, CellTiter-Glo luminescence, basal, 48 h (AID 1143).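 Note: Huh7 hepatoma cells carrying a hepatitis C replication reporter with no stimulus; test concentration not given here.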 To be noted: Huh7 HCV replicon, higher = more signal, called active from +8 up or from −8 down.
Experiment [12] is described as follows: P. aeruginosa biofilm formation inhibitors, primary screen, PAO1 strain, BacTiter-Glo luminescence, LB-PBS (AID 1144). The settings on record: 12 h, higher = more signal.
A short description of experiment [13]: CREB reporter modulators without forskolin, primary screen, cell-based, PC12, CRE-LacZ reporter, unstimulated (AID 1145). The settings on record: no forskolin, luminescence, 4.5 h, higher = more signal, called active from +8 up or from −8 down.
Experiment [14] in a line: CREB reporter modulators under forskolin, primary screen, cell-based, PC12, CRE-LacZ reporter, forskolin-stimulated (AID 1146).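 Note: PC12 cells with 6xCRE LacZ reporter stimulated by forskolin 10 µM; beta-galactosidase reporter signal reflecting CREB driven transcription.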 The settings on record: luminescence, 4.5 h, higher = more signal, called active from +8 up or from −8 down.
The target of experiment [15] is Streptavidin (Streptomyces avidinii) (UniProt P22629). In words: streptavidin binders on small-molecule microarray, primary screen, artefact control for SMM compound annotation, biophysical, 635/667 nm fluorescence (AID 1147).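 Note: signal reflects streptavidin binding to arrayed compounds as a control protein.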 The settings on record: streptavidin binding, higher = more signal.
Streptavidin (Streptomyces avidinii), sequence (P22629 whole entry, looked up): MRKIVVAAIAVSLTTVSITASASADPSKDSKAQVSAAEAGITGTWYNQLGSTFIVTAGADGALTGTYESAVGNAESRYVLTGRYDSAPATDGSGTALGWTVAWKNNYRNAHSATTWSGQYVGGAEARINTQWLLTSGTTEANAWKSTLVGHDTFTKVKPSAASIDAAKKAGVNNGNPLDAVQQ
The nature of experiment [16]: small-molecule binders of probe aInhba, primary screen, biochemical, small-molecule microarray, 635/667 nm fluorescence (AID 1148).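 Note: score merges 667nm spot fluorescence with signal-to-noise for antibody binding to printed compounds.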 The settings on record: higher = more signal.
Experiment [17] concerns the target Torsin-1A (Homo sapiens) (UniProt O14656). In words: torsin A binders from cell lysate, primary screen, small-molecule microarray, wild-type, 635/667 nm (AID 1149). The settings on record: COS7 hTOR1A-WT lysate, 635 nm fluorescence, higher = more signal.
Experiment [18] shares this target. Nature of the experiment: small-molecule binders of mutant TOR1A in lysate, primary screen, cell lysate, small-molecule microarray, COS7 lysate, 635/667 nm fluorescence (AID 1150).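 Note: score pools 667 nm emission and signal to noise measuring lysate protein binding.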 The settings on record: COS7 hTOR1A mutant lysate, 635 nm fluorescence, higher = more signal.
Experiment [19] deals with Sonic hedgehog protein (Shh). In words: small-molecule binders of Shh protein, primary screen, biochemical, small-molecule microarray, 635/667 nm fluorescence (AID 1151).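 Note: Shh protein binding to compounds spotted on small-molecule microarray slides; score combines spot fluorescence intensity with signal-to-noise across triplicate slides.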 To be noted: small-molecule microarray binding, 635 nm fluorescence; higher = more signal.

Active and inactive are the calls of the source. Unless noted, the rule behind the calls is not given here.

Follistatin (Homo sapiens), sequence (P19883 whole entry, looked up): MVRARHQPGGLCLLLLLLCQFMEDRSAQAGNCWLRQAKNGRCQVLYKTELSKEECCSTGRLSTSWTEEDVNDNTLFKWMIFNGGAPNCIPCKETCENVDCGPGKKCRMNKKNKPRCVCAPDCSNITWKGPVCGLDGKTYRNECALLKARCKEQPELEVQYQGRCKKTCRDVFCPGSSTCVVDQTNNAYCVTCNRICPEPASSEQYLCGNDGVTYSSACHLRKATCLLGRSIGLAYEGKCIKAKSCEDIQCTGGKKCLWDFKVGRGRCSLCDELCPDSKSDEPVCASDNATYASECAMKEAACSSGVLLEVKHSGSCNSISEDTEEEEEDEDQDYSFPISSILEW
Fibroblast growth factor 2 (Homo sapiens), sequence (P09038 whole entry, looked up): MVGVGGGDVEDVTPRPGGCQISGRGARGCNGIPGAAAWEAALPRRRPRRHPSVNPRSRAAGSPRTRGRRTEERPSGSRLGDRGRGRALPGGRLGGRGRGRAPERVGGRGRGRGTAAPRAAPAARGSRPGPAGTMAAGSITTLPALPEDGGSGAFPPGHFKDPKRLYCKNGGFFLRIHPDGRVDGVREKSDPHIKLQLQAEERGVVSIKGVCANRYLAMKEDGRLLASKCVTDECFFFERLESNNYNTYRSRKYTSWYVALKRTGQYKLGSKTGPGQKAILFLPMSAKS
Torsin-1A (Homo sapiens), sequence (O14656 whole entry, looked up): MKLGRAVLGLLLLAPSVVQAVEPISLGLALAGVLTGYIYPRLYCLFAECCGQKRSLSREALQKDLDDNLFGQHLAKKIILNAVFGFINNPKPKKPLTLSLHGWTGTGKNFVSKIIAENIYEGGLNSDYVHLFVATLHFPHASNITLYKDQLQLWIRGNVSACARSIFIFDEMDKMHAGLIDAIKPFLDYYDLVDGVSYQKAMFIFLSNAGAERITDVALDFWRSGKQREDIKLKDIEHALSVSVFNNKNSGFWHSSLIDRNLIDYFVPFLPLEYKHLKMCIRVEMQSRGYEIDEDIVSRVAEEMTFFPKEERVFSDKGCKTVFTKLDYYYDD

For `C=CCC(OC(C)=O)[C@@H]1[C@@H](N(Cc2cccc3ccccc23)C(=O)c2ccc(C)cc2)c2cc(OCCCO)ccc2N1C(=O)c1ccc2ccccc2c1` (stereo not given in full), the composite z-score in experiment [1] was -0.204; in [2] it was 0.133; in [3], 0.0096; in experiment [4], 0.189; in [5], 0.672; in [6], 0.123. The composite z-score in the experiment with Lefty1 is 0.102; in experiment [8] it was -0.193; in [10], 0.0228; in [15], 0.128; in experiment [16] it was 0.0797; with Torsin-1A (Homo sapiens) [17] it was 0.196. The values for the composite z-score (in the experiment with Torsin-1A (Homo sapiens) [18]; in experiment [19]) were 0.792 and 0.788, respectively. Also, the z-score was 1.15 in experiment [7]; -0.195 (inactive) in [9]; -0.487 (inactive) in experiment [11]; -0.412 (inactive) in experiment [12]; 1.22 (inactive) in experiment [13]; 0.197 (inactive) in [14].

Consider `C=CCOC(=O)[C@@H]1[C@H]2C(=O)O[C@H](c3ccccc3)[C@H](c3ccccc3)N2[C@H](c2ccc(OCCOC(=O)[C@H]3C[C@H]4C(=O)N[C@@H](Cc5ccccc5)C(=O)N4[C@H]3c3cccc(OCCO)c3)cc2)[C@@]12C(=O)Nc1ccc(I)cc12`, for which the composite z-score in experiment [1] came out at 1.51; in [2], 1.2; in experiment [3] it was 0.819; in [4], 0.464; in experiment [5], 1.42; in experiment [6], 1.72. Further, the composite z-score was 1.33 in the experiment on Lefty1; 0.548 in [8]; 0.776 in [10]; 0.502 in experiment [15]; 0.294 in [16]; 0.787 with Torsin-1A (Homo sapiens) [17]. In addition, the composite z-score was 0.959 with Torsin-1A (Homo sapiens) [18] and 2.02 in experiment [19]. The z-score was -1.37 in experiment [7]; -3.65 (inactive) in experiment [9]; -0.467 (inactive) in experiment [11]; -0.787 (inactive) in [12]; 6.98 (inactive) in [13]; 11.6 (active) in [14].

For `CCC[C@@H]1C[C@@]1(CCC)[C@@H](NC(=O)c1ccco1)c1ccc(Cl)cc1`, the composite z-score in [1] is -0.348; in experiment [2] it was -1.71; in [3] it was -0.386; in experiment [4] it was -0.495; in experiment [5], -0.388; in [6] it was -0.882. Moreover, the composite z-score in the experiment with Lefty1 was -0.769; in experiment [8], -0.493; in experiment [10] it was -0.114; in experiment [15], -0.489; in [16], 0.0074; in the experiment with Torsin-1A (Homo sapiens) [17] it was -1.5. Besides, the composite z-score with Torsin-1A (Homo sapiens) [18] was -0.94; in experiment [19], -0.323. The z-score in experiment [7] is 0.523; in experiment [9], -0.31 (inactive); in [11], -2.99 (inactive); in [12] it was 0.789 (inactive); in experiment [13], 0.58 (inactive); in experiment [14], 0.974 (inactive).

With `[N-]=[N+]=Nc1ccccc1[C@H]1OC(c2ccc(OCCCO)cc2)=N[C@@]1(Cc1ccccc1)C(=O)NCc1ccccc1`, the composite z-score in [1] was 1.29; in experiment [2], 1.2; in experiment [3], 0.425; in [4] it was 0.997; in experiment [5], 1.15; in [6], 0.291. Moreover, the composite z-score in the experiment on Lefty1 was 0.362; in experiment [8], 0.415; in experiment [10] it was 0.821; in experiment [15], 0.501; in [16] it was 0.0301; with Torsin-1A (Homo sapiens) [17] it was 0.104. The composite z-score with Torsin-1A (Homo sapiens) [18] is 0.383; in experiment [19], -0.272. For the same compound, the z-score was 0.361 in experiment [7]; -6.55 (inactive) in experiment [9]; -5.4 (inactive) in experiment [11]; -0.638 (inactive) in experiment [12]; -0.16 (inactive) in experiment [13]; -1.26 (inactive) in [14].

Take `NC(=O)NCC#Cc1ccc2c(c1)[C@]1(C(=O)N2)[C@H](c2ccc(O)cc2)N2[C@H](c3ccccc3)[C@H](c3ccccc3)OC(=O)[C@H]2[C@@H]1C(N)=O`: the composite z-score in experiment [1] was 0.184; in experiment [2] it was -1.21; in experiment [3] it was -0.549; in experiment [4], -0.934; in experiment [5], -0.0645; in experiment [6], -0.219. Moreover, the composite z-score in the experiment on Lefty1 was -0.295; in [8], -0.784; in [10] it was -0.0353; in experiment [15], -0.928; in [16], -0.105; in the experiment with Torsin-1A (Homo sapiens) [17], -1.49. Moreover, the composite z-score with Torsin-1A (Homo sapiens) [18] is -1.74; in [19], 0.0139. In addition, the z-score in experiment [7] is -0.65; in experiment [9], -0.22 (inactive); in experiment [11], -0.281 (inactive); in experiment [12], -0.125 (inactive); in [13], -0.0515 (inactive); in experiment [14], 0.143 (inactive).

The values are drawn from PubChem BioAssay.
